# Bioassay records from PubChem BioAssay.
# An excerpt weighted towards active compounds, which were near 4.1% of everything screened.
# hcDAF12 agonist: H. contortus DAF-12 activation, primary screen; activation, % at 6.8 µM; AID 652067; HEK293 hcDAF-12 lit1-tk-luc reporter, luminescence; 0% DMSO, 100% Δ7-dafachronic acid; 370,000 compounds, 1.4% hits;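 active means activation above the mean of all tested compounds plus 3 SD, cut at about 5.5% in these data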;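 further: 100% = response to 3 µM Δ7-dafachronic acid high control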
# ssDAF-12 act: activators of S. stercoralis DAF-12 nuclear receptor. HEK293 ssDAF-12/GRIP1 lit1-tk-luc reporter, luminescence; % of 3 µM dafachronic acid response. activation, % at 6.8 µM. 370,000 compounds, 1% hits. AID 652126;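 active means activation above the mean over all tested compounds plus 3 SD, cut at about 0.9% in these data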;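 further: 0% = DMSO-only wells and 100% = 3 µM delta7-dafachronic acid wells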
# hgDAF-12 ag: agonists of H. glycines DAF-12 nuclear receptor; activation, % at 6.8 µM; HEK293 GAL4-hgDAF12 UAS-luciferase reporter, agonist luminescence; normalized to butyrate control; 370,000 compounds, 1.8% hits;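 active means activation above a cutoff set at the mean of all screened compounds plus 3 SD, cut at about 10% in these data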;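 further: 0% = DMSO wells and 100% = sodium butyrate wells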
# DAX1 inh-1: blocks DAX1 repression of SF-1 activated StAR promoter; HEK293T StAR-luciferase reporter, SF-1/DAX-1 repression relief; inhibition, % at 6.8 µM; 370,000 compounds, 1.1% hits;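 active means inhibition above the mean over all tested compounds plus 3 SD, cut at about 3.6% in these data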;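 further: 0% = DAX-1 cells with DMSO and 100% = cells lacking DAX-1 with DMSO; higher inhibition means more luminescence from relief of DAX-1 repression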
# DAX1 inh-2: NR0B1 (DAX1) inhibition; P51843; HEK293 Gal4-DAX1 luciferase reporter, luminescence; inhibition, % at 6.75 µM; 340,000 compounds, 0.99% hits;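 active means inhibition above the mean over all tested compounds plus 3 SD, cut at about 4.2% in these data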;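 further: 0% = DAX1-transfected cells with DMSO and 100% = empty-vector control cells with DMSO; inhibition shows as a rise in luminescence from relieved DAX1 repression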
# Target sequence (P51843 207-470 limits assumed): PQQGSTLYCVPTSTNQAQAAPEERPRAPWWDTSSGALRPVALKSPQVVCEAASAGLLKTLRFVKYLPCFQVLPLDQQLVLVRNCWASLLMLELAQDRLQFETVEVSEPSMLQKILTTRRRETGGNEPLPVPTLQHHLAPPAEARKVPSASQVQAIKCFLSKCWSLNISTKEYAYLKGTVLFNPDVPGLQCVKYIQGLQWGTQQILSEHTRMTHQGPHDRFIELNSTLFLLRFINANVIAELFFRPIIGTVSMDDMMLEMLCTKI
# DAX1 inh confirm: confirmation of human DAX1 (NR0B1) inhibitors; shares compounds with DAX1 inh-1; HEK293T StAR-promoter luciferase reporter, SF-1/DAX-1 repression; inhibition, % at 6.8 µM; 2,400 compounds, 87% hits;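 active means inhibition above the average of every tested compound plus 3 SD, cut at about 3.8% in these data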;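 further: 0% = DAX-1 cells with DMSO and 100% = no DAX-1 control cells with DMSO; active compounds raise luminescence by relieving repression of the StAR reporter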
# SF1 mutant ctr: nonselective inhibitor or artifact in SF-1 mutant DAX1 counter-screen | shares compounds with DAX1 inh-1 | HEK293 StAR-luciferase, SF-1 AF2 mutant, luminescence | inhibition, % at 6.8 µM | 2,400 compounds, 78% hits;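 active means inhibition above the mean of all tested compounds plus 3 SD, cut at about 3% in these data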;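 further: 0% = DAX-1 transfected cells with DMSO and 100% = cells without DAX-1 with DMSO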
# LXR ag: activates human LXR-beta, counter-screen for hcDAF-12 agonists; activation, % at 6.8 µM; 3,400 tested, under 10 active; shares compounds with hcDAF12 agonist; HEK293 Gal4-LXR tk-luc reporter, luminescence, 24 h; normalized: DMSO 0%, positive control 100%;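 active means mean percent activation of the reporter above a cutoff set as the average over tested compounds plus their standard deviation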
# Target sequence (P55055 whole entry, looked up, the tested form may be a part): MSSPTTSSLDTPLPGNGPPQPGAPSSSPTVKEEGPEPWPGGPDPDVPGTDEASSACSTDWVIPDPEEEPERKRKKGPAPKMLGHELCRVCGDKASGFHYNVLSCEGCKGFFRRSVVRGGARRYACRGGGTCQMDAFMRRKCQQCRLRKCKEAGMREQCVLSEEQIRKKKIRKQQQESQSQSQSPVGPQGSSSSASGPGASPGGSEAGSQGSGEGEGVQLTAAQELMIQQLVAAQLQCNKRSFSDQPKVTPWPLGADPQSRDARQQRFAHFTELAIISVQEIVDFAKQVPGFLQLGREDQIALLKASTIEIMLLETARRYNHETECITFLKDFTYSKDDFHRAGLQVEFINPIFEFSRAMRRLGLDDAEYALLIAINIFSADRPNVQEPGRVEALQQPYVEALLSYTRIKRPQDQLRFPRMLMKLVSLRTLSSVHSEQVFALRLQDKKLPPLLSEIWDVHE
# hcDAF12 conf: hcDAF-12 agonism, confirmation assay; shares compounds with hcDAF12 agonist; HEK293 hcDAF-12 lit1-tk-luc reporter, luminescence; % of Δ7-dafachronic acid response; activation, % at 6.8 µM; 3,400 compounds, 61% hits; AID 743032;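 active means mean activation across triplicate tests above the threshold derived from the earlier primary screen, cut at about 5.5% in these data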;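 further: 0% = DMSO only wells and 100% = 3 µM Δ7-dafachronic acid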
# hgDAF12 conf: confirmation of H. glycines DAF-12 agonists; shares compounds with hgDAF-12 ag; HEK293 GAL4-hgDAF12 luciferase reporter, agonist mode; percent of butyrate response; activation, % at 6.8 µM; 3,300 compounds, 80% hits; AID 743050;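 active means mean activation over triplicate wells above the hit cutoff derived from the earlier primary screen, cut at about 11% in these data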;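 further: 0% = DMSO low control and 100% = 2 mM sodium butyrate high control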
# LXR ag 2: counter-screen for DAF-12 agonists: agonists of human LXR-beta. 3,300 tested, under 10 active. AID 743051. HEK293 Gal4-LXR luciferase reporter, 24 h. shares compounds with hgDAF-12 ag. activation, % at 6.8 µM;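 active means mean activation of the triplicate above a set limit carried over from the primary screen, none filed active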
# Numbers without * were called inactive; · = not tested or not shown.
SMILES,hcDAF12 agonist,ssDAF-12 act,hgDAF-12 ag,DAX1 inh-1,DAX1 inh-2,DAX1 inh confirm,SF1 mutant ctr,hgDAF12 conf,LXR ag 2,others
O=C(NC(=S)Nc1ccc2c(c1)OCCO2)c1ccccc1F,4.5,0.6,18.7*,7.6*,2.2,12.2*,7.0*,18.3*,0.6,
Fc1cccc(Cc2c(-c3cccc(Cl)c3)nc3ccc(Cl)cn23)c1,-0.4,-1.0,1.0,2.7,·,·,·,·,·,
CCC(C)NC(=O)CSc1nnc(-c2cc(OC)c(OC)c(OC)c2)o1 (stereo not given),-3.3,-0.8,2.9,0.5,·,·,·,·,·,
Cc1nnc(NC(=O)CSc2ccc(-c3ccc(Cl)cc3)nn2)s1,0.8,-1.6,3.3,0.4,0.0,·,·,·,·,
CSc1ccc(/C=N/Nc2ccc(Cl)c(C(=O)O)c2)cc1,4.7,0.1,14.3*,6.7*,1.4,17.1*,5.9*,28.7*,1.0,
Cc1cc(C(=O)CSc2nncs2)c(C)n1Cc1ccco1,4.9,-0.2,16.2*,4.8*,-2.1,9.8*,5.3*,13.2*,0.8,
COc1cccc(CNc2ccc(Br)cn2)c1O,6.8*,1.1*,18.9*,4.5*,1.1,12.3*,6.1*,17.8*,0.8,LXR ag=1.2;hcDAF12 conf=6.0*
COc1ccccc1NC(=S)NNC(=O)c1ccncc1,-0.8,-1.1,3.6,-0.1,-0.9,·,·,·,·,
O=C(N[C@H](Cc1ccccc1)C(=O)N1CCN(c2ncccn2)CC1)[C@H]1O[C@@H](n2ccc(=O)[nH]c2=O)[C@H](O)[C@@H]1O,-0.4,-0.6,2.8,-0.9,·,·,·,·,·,
Cc1cc(C(=O)CSc2nc3ccc(Cl)cc3[nH]2)c(C)n1Cc1ccco1,-0.9,0.0,-0.2,-0.9,0.3,·,·,·,·,
Cc1ccc(-c2nc3ccc(Br)cn3c2Cc2ccccc2)cc1,3.1,0.6,14.1*,5.4*,·,8.2*,2.6,15.8*,0.5,
Cc1c(C(=O)NCC2CCCO2)oc2ccccc12 (stereo not given),1.1,-0.4,7.0,1.7,0.5,·,·,·,·,
Cc1ccc(/C(N)=N/OC(=O)c2cccs2)cc1,11.6*,1.0*,20.6*,6.5*,1.6,5.9*,5.1*,16.6*,0.8,LXR ag=1.4;hcDAF12 conf=4.8
COc1ccc2cc(C[C@@H]3CC[C@@H](CO)O3)ccc2c1,3.9,0.1,15.2*,5.0*,2.3,8.1*,5.4*,12.4*,0.6,
CN(CCc1ccccc1)C(=O)c1ccc2c(c1)ncn2C1CCCCC1,-2.6,-1.6,-3.7,-1.1,·,·,·,·,·,
Fc1ccccc1CSc1ncnc2c1ncn2C1CCCCO1 (stereo not given),5.0,0.2,14.4*,6.1*,0.7,8.6*,5.0*,12.7*,0.8,
COc1ccc(Cn2cc(COC(=O)N3CCCC3)nn2)cc1,-0.3,-1.1,0.1,-1.0,·,·,·,·,·,
Cc1cc2c(nc1C)CCCN2S(=O)(=O)c1c(C)noc1C,1.4,-1.2,2.4,-0.2,·,·,·,·,·,
c1ccc(-n2c(SCc3cccc4ccccc34)nnc2-c2ccccn2)cc1,-4.2,-1.3,-1.9,-2.1,·,·,·,·,·,
Cc1ccc2nc(-c3ccc(F)cc3)c(CC3CCCCC3)n2c1,9.7*,1.5*,13.9*,6.6*,·,3.3,5.0*,9.9,0.3,LXR ag=0.1;hcDAF12 conf=4.6
NC(=O)c1ccc(OCc2ccccc2)nc1,3.7,0.1,15.0*,5.0*,3.0,5.8*,3.3*,11.4*,0.4,
Cc1ccc(-c2nc3ccc(C)cn3c2Cc2ccccn2)cc1,2.7,-0.1,13.7*,5.8*,·,10.3*,4.5*,5.1,0.5,
CC1CCN(S(=O)(=O)c2ccc(C(=O)Nc3ncccc3O)cc2)CC1,0.0,-0.2,15.5*,6.3*,3.0,8.4*,4.3*,15.1*,0.1,
CCCCCCCCN1C(=O)N2Cc3ccc(C)cc3C2CS1(=O)=O (stereo not given),-1.0,-1.3,1.9,0.1,·,·,·,·,·,
Cc1ccc(Cc2c(-c3ccc(Br)cc3)nc3cc(C)ccn23)cc1,3.6,-0.5,13.8*,7.5*,3.9,3.7*,1.9,1.5,0.1,
SMILES,hcDAF12 agonist,ssDAF-12 act,hgDAF-12 ag,DAX1 inh-1,DAX1 inh-2,DAX1 inh confirm,SF1 mutant ctr,hgDAF12 conf,LXR ag 2,others
Cc1cc(C(N)=O)c2ccccc2n1,-1.7,-1.1,0.5,-0.7,-1.2,·,·,·,·,
O=[N+]([O-])c1cc(-c2ccc(C(=S)N3CCOCC3)o2)ccc1Cl,5.3,0.3,0.8,0.5,0.7,·,·,·,·,
CCc1ccc(-c2ccc(SCC(=O)Nc3nnc(C)s3)nn2)cc1,7.6*,-0.1,20.6*,6.0*,-0.3,10.1*,7.8*,16.1*,0.7,LXR ag=0.8;hcDAF12 conf=6.0*
C[C@@H]1[C@@H](O)C[C@@]2(C[C@H](O)c3cc(Cl)ccc3O2)O[C@H]1c1ccccc1Cl,-1.5,-0.9,-2.2,-1.0,·,·,·,·,·,
CCN=c1scc(-c2ccc(F)cc2)n1/N=C/c1ccccn1,1.9,-1.7,20.7*,6.8*,1.8,7.2*,4.8*,7.8,0.4,
CC1Oc2ccccc2C=C1/C=N/Nc1ccc(C(=O)O)cc1 (stereo not given),6.9*,0.9*,14.5*,6.3*,-1.1,19.0*,9.3*,14.3*,0.9,LXR ag=1.9;hcDAF12 conf=14.8*
Cc1ccc(C(=O)Nc2cccc(-c3ccc(N4CCOCC4)nn3)c2)cc1C,0.8,-0.2,5.7,1.6,-2.0,·,·,·,·,
O=C(CSc1nc2ncccc2[nH]1)N1CCOCC1,-2.5,-0.8,2.7,1.6,·,·,·,·,·,
